Data as given in the supplement of paper PMC6555819.

Tested on: PPARg:RXRa DBDmut IVT, anti-RXR (DBD mutation: RXRa K156A/R161A, NR concentration 270 nM, RXRa partner concentration 90 nM)
Experiment: PBM binding z-score (relative to random genomic background probes); higher = stronger binding; sequences stand for … in GC…GCGATTGACAGCGTAGAATGAAGG
In short: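 Each nuclear receptor dimer, without ligand, was incubated for 1 h on custom Agilent 4×180K protein-binding microarrays. Binding was detected with antibodies against each partner (one per run), and scanned fluorescence was regression-normalized. The binding z-scores are referenced to random human genomic background probes.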

Sequence	PBM binding z-score
CGTCCAAGGTCATAGGAGATCAGTGAAGACAGAT	3.22
CCTTACGGGTCAAGGCTATAGCACGGGTGGTACG	1.68
CGAACGAGGGCATGAGTTGATAGCAAATGCCGAT	3.29
CCAGACAGGTGAGAAGGTAACTCCGCCTCGATTA	1.06
TCTACTAGTTGATTAGGGCAACCGAAACAGCGGA	1.59
GAGACAGGGTCAAGGCCAGAGTACGCGTATTGAT	1.79
TCTAGTTGGTCACGGAGGTCACTCACGACGGGTA	2.58
CTCGAAAGGTCGGTTGAGGTGTGTATACGGATAA	-0.0512
CCTACTGGGCCATTCAGAGTTCATTGATCATATG	4.56
CAGCCTAGGTTAGGGCCAGTATAGGAGGAACGTT	-0.289
GCGACTGGGGCCAAGCAGGTTACCATAAGGTTGG	-0.26
CGAACGAGGGCATGAGTTGATGGCAAATGCCGAT	3.03
GGAACGATGGCAAGTTGATAGCAGAGTTTGATGG	0.0538
CGTCCAAGGTCAAAGGTCAGTCAAGAGATGACGG	3.88
CGTCCAAGGTCAAAGGTCAGTGCAGAGATGACGG	3.55
CCTTCTGGGCCAAAGGTCATTGATTCCAATGCTC	5.17
TTTTGTAGATCAAGCAGGTTAAGAAAGCCTGAGT	0.762
AAGACAGGGTCATCGTAGGCCAGAGTACGCACAG	1.48
GCTAGCAGGCCATTTAGGTCACTCAATGACGGGC	1.71
AATACAGGGTCACTAGGCCAGAGTTGGTACGAAT	4.05
TCATATAGGTAATACAGGTGAAAGTGGGCATCTA	4.07
CGAACTAGGTCTAGGACAGTGAATCTCCGCACGC	2.28
